High-throughput results deposited in PubChem BioAssay by The Scripps Research Institute Molecular Screening Center.
PAFAH1B2 inh – inhibitors of human PAFAH1B2; actives 1.2% (n = 340,000); recombinant PAFAH1B2, FP-rhodamine activity probe, fluorescence polarization; P68402; inhibition, % at 3.39 µM;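 active = inhibition above the mean of all tested compounds plus 3 SD, cut at about 24% in these data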;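 note: 0% = enzyme with DMSO and 100% = wells lacking PAFAH1B2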
Target sequence (P68402 whole entry, looked up): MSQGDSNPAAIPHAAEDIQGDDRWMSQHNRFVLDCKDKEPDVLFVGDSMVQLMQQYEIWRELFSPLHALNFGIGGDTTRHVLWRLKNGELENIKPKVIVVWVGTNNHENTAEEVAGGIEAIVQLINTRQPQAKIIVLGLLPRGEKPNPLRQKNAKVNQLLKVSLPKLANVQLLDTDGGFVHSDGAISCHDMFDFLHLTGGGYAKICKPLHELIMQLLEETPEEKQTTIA
PAFAH1B3 inh – blocks human PAF acetylhydrolase 1B catalytic subunit 3; Q15102; recombinant PAFAH1B3, FP-rhodamine probe, fluorescence polarization; inhibition, % at 3.39 µM; actives 0.28% (n = 340,000); AID 492972;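 active = inhibition above the screen-wide average of all tested compounds plus 3 SD, cut at about 25% in these data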;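 note: 0% = enzyme with DMSO only and 100% = wells lacking PAFAH1B3 protein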
PP5 primary – inhibitors of human protein phosphatase 5 (PP5); P53041; purified PP5c, OMFP substrate fluorescence; inhibition, % at 6.7 µM; actives 0.18% (n = 320,000);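 active = inhibition above the campaign's mean inhibition across all tested compounds plus 3 SD, cut at about 9.5% in these data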;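 note: 0% = DMSO only and 100% = 100 µM cantharidin control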
PP1 counter – PP1-alpha (human) inhibition in PP5 counter-screen | purified PP1alpha, OMFP fluorescence | P62136 | AID 2235 | actives 0.9% (n = 320,000) | inhibition, % at 6.7 µM;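 active = inhibition above the mean inhibition of all tested compounds plus 3 SD, computed separately for each screening campaign, cut at about 15% in these data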
PAFAH2 FP inh – inhibitors of human PAFAH2 | recombinant PAFAH2, FP-rhodamine activity probe, fluorescence polarization | inhibition, % at 3.39 µM | actives 0.99% (n = 340,000) | AID 492956;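 active = inhibition above the mean over all tested compounds plus 3 SD, cut at about 30% in these data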;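 note: inhibitors block probe labeling of enzyme so polarization drops; 0% = enzyme with DMSO and 100% = wells lacking PAFAH2 protein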
pPAFAH FP inh – pPAFAH (human) enzyme inhibition. recombinant pPAFAH, FP-rhodamine probe fluorescence polarization. inhibition, % at 3.39 µM. Q13093. actives 1.5% (n = 330,000);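 active = inhibition above the mean inhibition across the screen plus 3 SD, cut at about 25% in these data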;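 note: inhibitors block binding of the rhodamine activity-based probe so polarization drops; 0% = enzyme with DMSO and 100% = wells lacking pPAFAH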
Target sequence (Q13093 whole entry, looked up): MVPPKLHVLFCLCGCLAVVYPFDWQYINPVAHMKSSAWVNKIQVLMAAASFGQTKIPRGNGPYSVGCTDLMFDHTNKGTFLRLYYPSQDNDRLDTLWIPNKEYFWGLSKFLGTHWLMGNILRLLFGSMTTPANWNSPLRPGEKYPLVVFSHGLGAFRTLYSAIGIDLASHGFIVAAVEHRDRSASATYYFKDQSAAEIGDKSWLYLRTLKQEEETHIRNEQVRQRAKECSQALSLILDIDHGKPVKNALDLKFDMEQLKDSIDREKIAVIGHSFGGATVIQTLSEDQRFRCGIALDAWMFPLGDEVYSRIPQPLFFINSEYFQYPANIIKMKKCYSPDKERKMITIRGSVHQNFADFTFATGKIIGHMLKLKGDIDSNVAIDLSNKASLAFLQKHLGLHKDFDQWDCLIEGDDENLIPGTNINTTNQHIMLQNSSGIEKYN
PP1 confirm – confirmation of human PP1 phosphatase inhibitors | shares compounds with PP1 counter | purified PP1alpha, OMFP substrate fluorescence | inhibition, % at 6.7 µM | actives 52% (n = 1,900);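 active = mean PP1 inhibition above a set limit taken from the earlier primary screen, cut at about 15% in these data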
PP5 inh counter – inhibits human PP5 phosphatase in PP1 counter-screen; shares compounds with PP1 counter; purified PP5c, OMFP fluorescence; inhibition, % at 6.7 µM; actives 4% (n = 1,900); AID 2360;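 active = mean PP5 inhibition over triplicate wells above about 9.5% taken from the earlier PP1 screen, limit read from the data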
The depositor's hits bear a star; . = no result shown. The list is not random: actives were taken first. Their share in the collection is about 3.4%.

SMILES | PAFAH1B2 inh | PAFAH1B3 inh | PP5 primary | PP1 counter | PAFAH2 FP inh | pPAFAH FP inh | PP1 confirm | PP5 inh counter
O=C(COc1ccc(F)cc1Cl)Nc1nc(-c2ccccn2)cs1 | 0 | 10 | 1 | 42* | 1 | -2 | 43* | -2
CCn1c(CCC(=O)Nc2cc(F)ccc2C)nc2cc(S(=O)(=O)N(C)C)ccc21 | 6 | 4 | 2 | 0 | 7 | 1 | . | .
Cc1nc(N)c(C#N)c(-c2ccccc2)c1C | 3 | 4 | 1 | 7 | 9 | -2 | . | .
CCCCOC(=O)c1ccc(NC(=O)c2ccccc2OC)cc1 | -6 | -5 | 7 | 64* | -7 | -2 | 1 | 2
O=C(NCCc1ccccc1)/C(=C\c1ccc([N+](=O)[O-])cc1)NC(=O)c1ccc(Br)cc1 | -4 | 1 | 1 | 18* | -9 | 0 | 22* | -2
COc1ccc(NC(=O)c2nnn(CC(=O)Nc3ccc4c(c3)OCO4)c2N)cc1OC | 3 | 8 | 3 | -1 | 8 | 10 | . | .
c1ccc(Cn2nnc(CNc3ccccc3)c2-c2c(CNc3ccccc3)nnn2Cc2ccccc2)cc1 | -3 | 5 | 4 | 23* | -4 | 10 | 4 | 1
CSc1ccc(C2C(C(=O)c3ccco3)=C(O)C(=O)N2c2nnc(SC)s2)cc1 (stereo not drawn) | 2 | 6 | -1 | 20* | -1 | 2 | 16* | -5
CCn1c(CNC(=O)COc2ccc(C(C)C)cc2)nnc1SCC(=O)Nc1ccccc1F | 6 | 5 | 2 | 2 | 5 | 3 | . | .
N/C(Cc1cccs1)=N\OC(=O)COc1ccc(Br)cc1Cl | 10 | 1 | 1 | -1 | 5 | 5 | . | .
Cc1cc(-c2csc(NC(=O)c3ccc(=O)[nH]c3)n2)c(C)n1Cc1ccccc1 | 7 | 9 | -1 | 28* | -14 | 31* | 14 | -2
COc1ccc(N2CCN(C(=O)CN=C3NS(=O)(=O)C(c4ccc(C)cc4)=C3C)CC2)cc1 | 3 | 5 | 2 | -3 | 0 | 6 | . | .
C[C@]12C(=O)N(c3cccc(F)c3)C(=O)N1[C@@H]1c3ccccc3OC[C@@H]1[C@H]2c1ccccc1 | 0 | -2 | 4 | -2 | -3 | 4 | . | .
N#Cc1c(-c2ccco2)cc(-c2ccccn2)nc1N | -4 | -5 | 2 | 27* | 8 | 15 | 7 | 0
COc1cc(OC)nc(NC(=O)CS(=O)(=O)c2ccccc2)n1 | 1 | 0 | 0 | 30* | 2 | -1 | -3 | -1
CCc1ccc2c(c1)C(NC(C)=O)C(=O)N2CCN1CCOCC1 (stereo not drawn) | 1 | 8 | 4 | 41* | -2 | 2 | 36* | -4
COc1cccc(-c2cc(=O)[nH][nH]2)c1 | 9 | 9 | -4 | -4 | -1 | 3 | . | .
Cc1cc(C2=NNC(=NC3CCCCC3)SC2)c(C)n1-c1c(C)n(C)n(-c2ccccc2)c1=O | 1 | 2 | 2 | 19* | 9 | 9 | 0 | -3
O=C(CCCSc1ccccc1)Nc1nc(-c2ccccn2)cs1 | 6 | 0 | 5 | 41* | -2 | 12 | 39* | -2
CCN(Cc1ccccc1)S(=O)(=O)c1ccc(C(=O)Nc2nnc(C)o2)cc1 | 8 | 4 | 3 | 38* | 1 | 6 | 26* | -1
COc1ccc(CNC(=O)c2ccc(CNc3c(NC4CCCCC4)c(=O)c3=O)cc2)cc1 | 6 | -12 | 2 | 25* | -1 | 0 | 14 | -4
Cc1nnc(NC(=O)c2ccc(S(=O)(=O)N3CC(C)CC(C)C3)cc2)o1 (stereo not drawn) | 4 | 1 | 1 | 22* | -5 | 5 | 8 | 0
O=C(O)c1ccc2c(c1)C(=O)N(Cc1ccco1)C2=O | -2 | 6 | 3 | -2 | 4 | -3 | . | .
Cc1nnc(NC(=O)c2ccc(S(=O)(=O)N3CCc4ccccc4C3)cc2)o1 | 9 | 1 | 2 | 24* | -2 | 1 | 21* | -3
Cc1noc(/C=C/c2ccco2)c1S(=O)(=O)N1CCC(C(=O)N2CCc3ccccc3C2)CC1 | 1 | 2 | 6 | 19* | -12 | 30* | 26* | 2
SMILES | PAFAH1B2 inh | PAFAH1B3 inh | PP5 primary | PP1 counter | PAFAH2 FP inh | pPAFAH FP inh | PP1 confirm | PP5 inh counter
Cc1ccc(/C(O)=C2/C(=O)C(=O)N(c3ccccn3)C2c2cccc([N+](=O)[O-])c2)cc1 (stereo not drawn) | 3 | 4 | 0 | 18* | 11 | 8 | 9 | -5
C#CCOCCOCCOCCNc1nc(N2CCN(C(=O)CCCCCCCCCCNC(=O)[C@H]([C@@H](C)CC)n3cc(CCCCCN)nn3)CC2)nc(N2CCN(C(=O)CCCCCCCCCCNC(=O)[C@@H]([C@H](C)O)n3cc(C)nn3)CC2)n1 | 3 | -5 | 4 | 54* | 1 | 2 | 41* | 0
CCc1ccc(OCC(=O)N(Cc2cccs2)C2CCS(=O)(=O)C2)cc1 (stereo not drawn) | 7 | -3 | 5 | 2 | 2 | 6 | . | .
Oc1ccc2c(c1)c1c3n2CCNC3CCC1 (stereo not drawn) | 2 | 8 | 1 | -2 | 2 | 9 | . | .
CC1CCCCN1C(=O)COC(=O)c1cc(-c2cccs2)nn1-c1ccccc1 (stereo not drawn) | 13 | 8 | 0 | -1 | 6 | 6 | . | .
CCCC(=O)Nc1c(-c2cccs2)c(=O)c2ccccc2n1C | 2 | 6 | 5 | -2 | -6 | 2 | . | .
